Measurements reported in the supplement of paper PMC3334620.
Whole data set: some 33,000 sequences, median “E-score (-0.5 to 0.5)” near -0.021, cut for the highest 2% near 0.32. The sample holds the highest values, similar sequences and a random draw of the others, so the mix is not that of the screen.

Molecular target: T1, Zap1 (UniProt P47043)
T1 sequence: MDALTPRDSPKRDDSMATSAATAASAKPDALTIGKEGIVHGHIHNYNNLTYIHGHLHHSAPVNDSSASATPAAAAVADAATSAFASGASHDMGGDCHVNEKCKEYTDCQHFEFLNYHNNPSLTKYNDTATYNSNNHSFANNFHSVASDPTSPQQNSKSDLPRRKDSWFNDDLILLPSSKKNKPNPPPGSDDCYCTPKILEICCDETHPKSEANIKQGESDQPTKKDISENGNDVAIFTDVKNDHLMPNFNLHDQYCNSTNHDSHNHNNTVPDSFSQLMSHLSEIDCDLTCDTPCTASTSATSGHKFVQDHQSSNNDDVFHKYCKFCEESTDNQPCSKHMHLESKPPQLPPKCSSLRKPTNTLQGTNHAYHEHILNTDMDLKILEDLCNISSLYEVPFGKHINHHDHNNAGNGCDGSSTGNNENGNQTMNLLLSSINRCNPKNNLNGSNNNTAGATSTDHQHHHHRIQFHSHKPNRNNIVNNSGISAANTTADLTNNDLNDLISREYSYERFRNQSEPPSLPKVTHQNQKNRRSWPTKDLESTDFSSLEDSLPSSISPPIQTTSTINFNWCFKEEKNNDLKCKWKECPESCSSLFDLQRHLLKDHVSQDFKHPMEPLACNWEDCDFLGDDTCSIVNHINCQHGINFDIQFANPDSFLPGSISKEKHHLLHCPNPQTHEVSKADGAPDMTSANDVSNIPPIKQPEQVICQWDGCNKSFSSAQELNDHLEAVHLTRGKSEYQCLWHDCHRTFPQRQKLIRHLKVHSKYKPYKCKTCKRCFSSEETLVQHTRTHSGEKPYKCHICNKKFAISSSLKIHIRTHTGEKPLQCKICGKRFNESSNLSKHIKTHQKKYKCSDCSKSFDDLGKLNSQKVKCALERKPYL
Assay: PBM E-score (8-mer binding enrichment) (E-score (-0.5 to 0.5)); higher = stronger / more preferred TF binding
Settings: protein concentration: 200 nM; construct: GST-full length
Procedure, shortened: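 Masliner-normalised scans of fluorescent anti-GST signal were the basis for scoring. That signal came from GST-tagged yeast transcription factors applied at about 100-200 nM to double-stranded universal all-10-mer Agilent arrays on fresh or once-stripped slides. Each ungapped eight-base word, pooled with its reverse complement, received an E-score from the Universal PBM Analysis Suite.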

First: CACCTATA
Second: CACCTAAA
The “PBM E-score” value of the first is lower: 0.0311 for the first, 0.191 for the second.

Compared with TACCTACA, AACCTAAA is higher in “PBM E-score” value: 0.137 for the first, 0.356 for the second.

First: TACCTAAA
Second: AACCTATA
The “PBM E-score” value of the first is lower: 0.199 for the first, 0.374 for the second.

Going from TACCTAGA to TACCTATA, the “PBM E-score” value rises from 0.163 to 0.337.

Going from ATGCGTTC to GCAGGCAA, the “PBM E-score” value falls from -0.0993 to -0.144.

Compared with ACTCAGAG, CTGATAAA is higher in “PBM E-score” value: 0.11 for the first, 0.121 for the second.

Compared with GGAACACC, ATTTCTCG is higher in “PBM E-score” value: 0.105 for the first, 0.176 for the second.

First: CTTGCTAC
Second: ATCTCACC
The “PBM E-score” value of the first is higher: 0.0655 for the first, -0.0161 for the second.

Compared with CGACTGGA, ACCTCTAT is higher in “PBM E-score” value: -0.193 for the first, 0.293 for the second.

First: GCCTCAAA
Second: ACCTCTCT
The “PBM E-score” value of the first is lower: 0.00889 for the first, 0.0304 for the second.

Going from ACCTCAAG to ACCTCTAC, the “PBM E-score” value rises from 0.251 to 0.259.

First: CCCTCTCA
Second: ACCTCTCA
The “PBM E-score” value of the first is lower: -0.23 for the first, 0.344 for the second.

First: ACCTCAAA
Second: ACCTCTAG
The “PBM E-score” value of the first is lower: 0.326 for the first, 0.411 for the second.

First: CACTGGCG
Second: GCTTCAAC
The “PBM E-score” value of the first is lower: -0.0169 for the first, 0.00654 for the second.

Compared with TAGCCAGA, CGAGCTAA is lower in “PBM E-score” value: -0.00683 for the first, -0.031 for the second.

Going from GATCAGAA to AGTAATAT, the “PBM E-score” value rises from -0.106 to 0.178.

First: AGAGCTAC
Second: GACCCACC
The “PBM E-score” value of the first is lower: -0.184 for the first, 0.245 for the second.

Compared with CCCCCACC, AACCCACA is higher in “PBM E-score” value: -0.378 for the first, 0.331 for the second.

Compared with AACCCACC, AACCCACG is lower in “PBM E-score” value: 0.343 for the first, 0.156 for the second.

Compared with CACCCACC, GCCCCACC is higher in “PBM E-score” value: 0.194 for the first, 0.283 for the second.

Going from ACCCCACC to CACCCACA, the “PBM E-score” value falls from 0.419 to 0.168.

Going from ATTTTCTA to CTATGAGC, the “PBM E-score” value falls from 0.122 to -0.127.

Going from CTTCTCCC to ATCCTCAC, the “PBM E-score” value rises from -0.213 to 0.0272.

Compared with GAAGATGA, AGGGTACT is higher in “PBM E-score” value: 0.0533 for the first, 0.441 for the second.

Compared with GGGGTACA, AGAGTACT is lower in “PBM E-score” value: 0.249 for the first, -0.144 for the second.

First: AGGGTACG
Second: ACGGTACA
The “PBM E-score” value of the first is higher: 0.296 for the first, 0.213 for the second.

Compared with AGGGTACA, AGTGTACC is lower in “PBM E-score” value: 0.337 for the first, 0.0741 for the second.

Going from GGCGTACC to AGGGTACC, the “PBM E-score” value rises from 0.0458 to 0.461.

First: GGGGTACC
Second: AGCGTACT
The “PBM E-score” value of the first is higher: 0.424 for the first, -0.127 for the second.

First: TGGGTACA
Second: CGAAGCAA
The “PBM E-score” value of the first is higher: 0.174 for the first, -0.00093 for the second.

Compared with CCCCATAG, CAAAACTG is lower in “PBM E-score” value: 0.201 for the first, 0.0208 for the second.

First: CATGGGAG
Second: AAATATAT
The “PBM E-score” value of the first is lower: 0.0124 for the first, 0.224 for the second.

Going from ATCTATCG to GAACAAGC, the “PBM E-score” value falls from -0.167 to -0.175.

Going from CAGCCCAA to AATTCCGT, the “PBM E-score” value rises from -0.0128 to -0.0101.

Going from ATGGTACA to CTGGTACC, the “PBM E-score” value rises from 0.08 to 0.286.

Compared with CGGGTACG, CGGGTACC is higher in “PBM E-score” value: 0.0198 for the first, 0.432 for the second.

Going from CGGGTACA to ATGGTACC, the “PBM E-score” value rises from 0.122 to 0.392.

Compared with ACGCTTGA, CCCCTAGC is lower in “PBM E-score” value: 0.0154 for the first, -0.167 for the second.

Compared with GGGGCTTA, ACGTCATA is higher in “PBM E-score” value: -0.25 for the first, -0.0571 for the second.

First: ACCCAGCC
Second: AACTAAGA
The “PBM E-score” value of the first is lower: -0.139 for the first, 0.0908 for the second.

First: CCTGGGGA
Second: AAGGGTAG
The “PBM E-score” value of the first is lower: -0.183 for the first, 0.375 for the second.

Compared with ACGGGTAG, AGGGGTAC is higher in “PBM E-score” value: 0.255 for the first, 0.398 for the second.

Going from CCGGGTAA to GCGGGTAC, the “PBM E-score” value rises from 0.246 to 0.256.

Compared with AGGGGTAG, CCGGGTAC is higher in “PBM E-score” value: 0.312 for the first, 0.348 for the second.

Going from CAGGGTAA to CTGGGTAA, the “PBM E-score” value falls from 0.354 to 0.185.

Going from CGGGGTAC to CAGGGTGA, the “PBM E-score” value falls from 0.316 to 0.313.

Compared with GGGGGTAC, AGCCAAGC is lower in “PBM E-score” value: 0.186 for the first, -0.307 for the second.

First: GGGTAGTA
Second: ACTTCAAA
The “PBM E-score” value of the first is higher: 0.219 for the first, -0.13 for the second.

Going from GACACACA to GCGGGCGA, the “PBM E-score” value falls from 0.028 to -0.105.

Going from CCCATCTA to ACCTATCC, the “PBM E-score” value rises from -0.0762 to 0.152.

Going from ACAGTAGG to CACGGGGA, the “PBM E-score” value falls from -0.209 to -0.219.

Going from AAGGGTAA to TGGGGTAA, the “PBM E-score” value falls from 0.393 to 0.347.

First: ATGGGTAA
Second: AGGGGTAA
The “PBM E-score” value of the first is lower: 0.242 for the first, 0.272 for the second.

First: CGGGGTAA
Second: AAGGGTGT
The “PBM E-score” value of the first is lower: 0.299 for the first, 0.316 for the second.

Going from AGGGGTAT to GAGGGTGC, the “PBM E-score” value falls from 0.258 to 0.138.

Compared with GATGGTAC, GAGGGTAC is higher in “PBM E-score” value: 0.199 for the first, 0.374 for the second.

First: AAGGGTAT
Second: GGGGGTAA
The “PBM E-score” value of the first is higher: 0.421 for the first, -0.0883 for the second.

First: CTTTCGCC
Second: CGGTTGTC
The “PBM E-score” value of the first is lower: -0.179 for the first, 0.279 for the second.

Compared with CATGTGCA, TTCTTAAA is lower in “PBM E-score” value: 0.0255 for the first, -0.028 for the second.

First: ACGTCGTA
Second: CATCAATA
The “PBM E-score” value of the first is lower: -0.287 for the first, 0.0615 for the second.

First: CGTGGCCA
Second: GGCACGTA
The “PBM E-score” value of the first is higher: 0.0519 for the first, -0.273 for the second.

First: CAGGGTGC
Second: CAGGGTAC
The “PBM E-score” value of the first is lower: 0.0059 for the first, 0.437 for the second.

First: CAGGGTAG
Second: ATGGGTAC
The “PBM E-score” value of the first is lower: 0.306 for the first, 0.328 for the second.

Going from ATGGGTAG to ACGGGTAC, the “PBM E-score” value falls from 0.238 to 0.231.

First: AAGGGTAC
Second: CTGGGTAC
The “PBM E-score” value of the first is higher: 0.426 for the first, 0.305 for the second.

Going from TCGGGTAA to TAGGGTAA, the “PBM E-score” value rises from 0.24 to 0.396.

First: GAGGGTAA
Second: AAGGGTCC
The “PBM E-score” value of the first is lower: 0.264 for the first, 0.274 for the second.

Compared with AGTCAGGC, CACTACGC is lower in “PBM E-score” value: -0.101 for the first, -0.163 for the second.

Compared with CGGCTAGA, CCCTGCGA is higher in “PBM E-score” value: -0.178 for the first, 0.0758 for the second.

First: CCAACTGC
Second: AACACAGT
The “PBM E-score” value of the first is lower: -0.165 for the first, -0.00444 for the second.

Going from AAGCTTTC to GCGTGACC, the “PBM E-score” value rises from 0.0356 to 0.326.

First: CCGTGACC
Second: CCGTGACA
The “PBM E-score” value of the first is higher: 0.376 for the first, -0.136 for the second.

Going from CCGTGACG to ACGTGACC, the “PBM E-score” value rises from -0.0247 to 0.249.

Compared with GCGTGACA, TATACATA is higher in “PBM E-score” value: -0.136 for the first, 0.106 for the second.

First: CACTAGAG
Second: ACACTGAA
The “PBM E-score” value of the first is lower: 0.0544 for the first, 0.111 for the second.

Going from GCCAGACA to TGTTACAA, the “PBM E-score” value rises from 0.0344 to 0.098.

Compared with CGTTACAA, AGTTACAC is lower in “PBM E-score” value: 0.121 for the first, 0.0701 for the second.

Compared with GGTTACAA, CGTTACAC is lower in “PBM E-score” value: 0.455 for the first, 0.0157 for the second.

Compared with GGTTACAC, GGGCTTAA is lower in “PBM E-score” value: 0.403 for the first, -0.0211 for the second.

Compared with ACGTGTAT, TATCGACA is higher in “PBM E-score” value: -0.152 for the first, 0.0537 for the second.

First: ATTGTGAC
Second: CACATAGC
The “PBM E-score” value of the first is higher: 0.159 for the first, -0.136 for the second.

Going from ACGAGAGT to ATCCCTAC, the “PBM E-score” value rises from -0.197 to -0.023.
